Screening results from PubChem.
In the library only some 3.5% were active in any assay of this set; here they are far more common.
BoNT-A LC inh2: BoNT/A light chain protease inhibitors, primary screen, biochemical, flow cytometry, MLPCN library | Botulinum neurotoxin type A light chain protease (Clostridium botulinum A str. ATCC 3502) | multiplex microsphere protease substrate cleavage | inhibition, % at 10 µM | hit rate 0.17% among 360,000 | AID 588499, 2011; note: plate controls were buffer without enzyme for full effect and enzyme alone for no effect
Anthrax LF prot: Bacillus anthracis LF protease inhibitors, primary screen, biochemical, multiplex microsphere, MLPCN library; hit rate 0.12% among 360,000; AID 588501, 2011; inhibition, % at 10 µM; multiplex microsphere protease cleavage assay; note: plate controls were buffer without enzyme for full effect and enzyme alone for no effect
Target sequence (P15917 whole entry, looked up): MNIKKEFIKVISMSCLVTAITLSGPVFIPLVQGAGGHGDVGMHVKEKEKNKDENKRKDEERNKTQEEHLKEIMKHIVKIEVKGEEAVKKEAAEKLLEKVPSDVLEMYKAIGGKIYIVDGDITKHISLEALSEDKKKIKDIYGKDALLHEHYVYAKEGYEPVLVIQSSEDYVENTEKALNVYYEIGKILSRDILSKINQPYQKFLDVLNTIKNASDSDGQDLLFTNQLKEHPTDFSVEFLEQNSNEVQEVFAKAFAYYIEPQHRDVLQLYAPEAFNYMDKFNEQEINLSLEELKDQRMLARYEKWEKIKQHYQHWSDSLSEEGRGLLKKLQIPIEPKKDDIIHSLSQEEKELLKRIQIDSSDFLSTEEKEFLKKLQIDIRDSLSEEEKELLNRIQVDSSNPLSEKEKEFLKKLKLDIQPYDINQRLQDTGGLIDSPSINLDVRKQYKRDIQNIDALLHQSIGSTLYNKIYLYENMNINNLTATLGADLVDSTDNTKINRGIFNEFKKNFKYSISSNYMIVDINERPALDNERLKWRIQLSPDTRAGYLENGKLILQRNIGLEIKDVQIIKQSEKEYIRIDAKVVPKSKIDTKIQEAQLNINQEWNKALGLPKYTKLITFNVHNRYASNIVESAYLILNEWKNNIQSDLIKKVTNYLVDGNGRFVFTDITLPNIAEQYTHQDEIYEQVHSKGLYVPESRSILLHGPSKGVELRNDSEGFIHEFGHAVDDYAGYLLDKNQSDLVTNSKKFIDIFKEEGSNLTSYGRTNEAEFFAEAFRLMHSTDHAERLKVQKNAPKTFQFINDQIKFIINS
Bead autofluor: flagged as autofluorescent in microsphere protease counterscreen | compound autofluorescence counterscreen, microsphere flow cytometry; hits give high values | fluorescence intensity (concentration not given with the values) | hit rate 3.1% among 360,000 | AID 624483; in the data active = fluorescence intensity above about 16000; inconclusive = no clear call, values can overlap the other calls
BoNT-F LC inh: BoNT/F light chain protease inhibitors, primary screen, biochemical, flow cytometry, MLPCN library; Multiplex microsphere protease cleavage assay; inhibition, % at 10 µM; hit rate 0.22% among 360,000; AID 588497, 2011; in the data active = inhibition above about 35%, passing the limit was not always enough; inconclusive = no clear call, values can overlap the other calls; note: plate controls were buffer without enzyme for full effect and enzyme alone for no effect
* marks the source's active call; other numbers are inactive results; ? = inconclusive. Cut-off read from the data, not from the text of the source, unless noted: active = inhibition above about 30%; inconclusive = no clear call, values can overlap the other calls; inactive = below that.

SMILES	BoNT-A LC inh2	Anthrax LF prot	Bead autofluor	BoNT-F LC inh
O=C(NCc1ccco1)c1nn(-c2ccccc2)c(=O)c2ccccc12	1	-1	21403*	0
Cc1cc(C)c(C(N)=O)c(NC(=O)Nc2ccccc2)n1	0	-4	22860*	1
CCCCC(=O)Nc1c(O)c2ccccc2[nH]c1=O	-2	0	21304*	-1
c1ccc(CN2CCc3[nH]c4ccccc4c3C2)cc1	0	-9	4543	-28
CCCNC(=O)Cc1ccsc1	3	0	21829*	3
COc1ccccc1CNC(=O)C1(C)CCN1C(=O)Cc1ccc(-c2ccccc2)cc1 (configuration not stated)	0	1	3772	0
COC(=O)C1=C(C)N(C)C(=O)NC1c1cccc2ccccc12 (configuration not stated)	1	6	4071	?
O=S1CCCSC1c1cccnc1 (configuration not stated)	2	-5	21912*	-1
CCOc1ccc(NC(=O)COc2ccc(C(=O)NCc3cccc(OC)c3)cc2OC)cc1	0	-6	3543	-7
O=C(CCN1CCN(Cc2ccccc2)CC1)Nc1ccc(OCc2ccccc2)cc1	-2	-4	17367*	-4
O=S(=O)(c1cccc(S(=O)(=O)N2CCC(Cc3ccccc3)CC2)c1)N1CCOCC1	1	3	4080	6
N#Cc1ccc(CSc2nnc(-c3cccs3)n2-c2ccccc2)cc1	1	-2	9086	5
CC1(C(=O)Nc2cccc3ncccc23)CCN1C(=O)Cc1ccc(-c2ccccc2)cc1 (configuration not stated)	0	-6	3402	-1
CCn1c(C)cc(C(=O)COC(=O)CNC(=O)c2ccco2)c1C	0	-3	4080	7
CN(Cc1cc(=O)[nH]c2ccccc12)C(=O)c1ccccc1	2	-3	19977*	4
CC(=NNC(=S)N1CC2CCC(CC2)C1)c1ccncn1	25	57*	3716	59*
CCOC1=C2[C@@H](CN(S(=O)(=O)c3ccc(C)cc3)[C@H]2c2ccccc2F)[C@H]2C(=O)N(c3ccccc3)C(=O)[C@H]2C1	-1	-3	6215	1
CCc1nc2ccc(C(=O)NCCCn3ccnc3)cn2c1N(C)Cc1nccs1	0	-6	3861	7
O=C(NCCOCC(F)(F)C(F)F)c1cc(F)c(F)cc1Cl	-2	-3	20634*	0
COc1ccc(C(=O)N2CCCC(c3nc(-c4cccs4)no3)C2)cc1OC (configuration not stated)	-4	-1	25010*	-7
COc1ccc(C(=O)Nc2cc([N+](=O)[O-])ccc2N2CCN(C)CC2)cc1	2	-4	19500*	0
CCC(=O)N1CCCC1(C)C(=O)Nc1cc(OC)ccc1OC (configuration not stated)	0	-2	3869	8
CCc1ccc(C(O)c2ncc(-c3ccccc3OC)[nH]2)cc1 (configuration not stated)	0	-8	3752	5
CC1CCN(C(=O)CSc2ccc(-c3ccc(F)cc3)nn2)CC1	1	-1	23070*	1
COC(=O)[C@H](CC(C)C)NC(=O)N1CCN(c2cccc(C(F)(F)F)c2)CC1	-1	-1	23638*	-1
SMILES	BoNT-A LC inh2	Anthrax LF prot	Bead autofluor	BoNT-F LC inh
CSc1ccc(C(=O)Nc2cc(S(=O)(=O)N3CCOCC3)ccc2N2CCOCC2)cc1[N+](=O)[O-]	-1	-4	3483	-2
O=C1C(Cl)=C(N2CCOCC2)C(=O)N1c1ccc(Br)cc1	-4	30*	3779	9
O=S(=O)(NCCOc1ccccc1)c1ccc2ccccc2c1	?	2	19154*	3
O=c1cc(-c2ccccc2)[nH]n1-c1ccccc1	0	-9	3612	2
CCOc1ccc(NC(=O)N2CCC(c3ccc(C)cc3)C2)cc1 (configuration not stated)	-1	-4	22970*	1
COc1ccccc1S(=O)(=O)Cc1ccc(C(=O)NCc2ccc(C)cc2)o1	-1	0	5532	1
CC(C)NC(=O)c1sc2nc3c(c(-c4cccs4)c2c1N)CN(C)CC3	1	-3	2421	-14
O=c1[nH]c(O)c(/C=C2\C=NN=C2c2ccccc2)c(=O)[nH]1	-4	-2	21773*	-6
CNC(=O)c1sc(-c2ccccc2)nc1C	0	0	2996	0
CCOCCCn1c(=N)c(C(=O)NCCN2CCOCC2)cc2c(=O)n3cccc(C)c3nc21	-1	0	22990*	-2
CCC(C)[C@H](NC(=O)NCc1ccccn1)C(=O)OC (some centres not stated)	0	-7	16131*	0
COC(=O)c1ccccc1NC(=O)C1CCC(=O)N1S(=O)(=O)c1ccc(C)cc1 (configuration not stated)	?	0	16363*	1
CCc1cc(C(=O)COc2ccccc2F)c(O)cc1O	?	-6	18558*	2
CCCCOc1ccc(C(=O)NCCN2CCC(n3c(=O)[nH]c4ccccc43)CC2)cc1	0	-2	6323	-15
CCOC(=O)C1=C(CC)OC(N)=C(C#N)C1c1ccc(OC)c(C)c1OC (configuration not stated)	-2	-1	2513	-12
COc1cccc(CNCC(O)(c2ccc(Cl)cc2)c2ccc(Cl)cc2)c1	0	-3	23322*	-12
S=C(Nc1ccccc1Cl)N1CCN(Cc2ccccc2)CC1	-1	0	2557	-4
CN1CCN(C(=O)CCNC(=O)Cn2ccc3ccccc3c2=O)CC1	2	-12	6370	4
CCOC(=O)c1c(NC(=O)C(Sc2ccccc2)c2ccccc2)sc(C(N)=O)c1C (configuration not stated)	-1	1	23438*	0
CCOC(=O)c1nn(-c2ccccc2)c(=O)cc1OCC(=O)Nc1cc(C)ccc1C	1	3	5676	9
COC(=O)C1(NC(=O)CNC(=O)OCc2ccccc2)CCCC1	0	-5	2887	-4
CC1(C(=O)Nc2c(F)c(F)c(F)c(F)c2F)CC1(Br)Br (configuration not stated)	2	31*	4037	?
O=C(O)c1cc(S(=O)(=O)N2CCCCC2)ccc1F	-3	-2	21594*	-4
C[C@H](CO)N1C[C@H](C)[C@@H](CN(C)S(=O)(=O)c2ccc(C#N)cc2)OCc2cn(nn2)CCCC1=O	0	-6	3784	0
CCCCN1C(=O)C(CC(=O)NCCc2ccccn2)CC(C(=O)N2CCOCC2)=C1C (configuration not stated)	0	-2	3429	-3
CN1CCN(C2CN(Cc3cn(Cc4ccccc4)nn3)S(=O)(=O)C2)CC1 (configuration not stated)	0	-7	3937	-4
Cn1c(SCc2ccc(Br)cc2)nnc1-c1cccs1	1	-4	16457*	3
O=C(CCCNS(=O)(=O)c1cccc2nsnc12)N1CCCCC1	0	-1	4308	-13
